# Measurements published in the supplement of paper PMC8728848.
# Many of the other results were omitted from the sample, so the strongest signals are more common in it than they were.
# How the values were obtained:
# Assay in all cases: glycan array binding signal (z-score within array); higher = stronger binding
# Conditions in all cases: glycan notation: IUPAC condensed, linker removed
# [1] = target: Fuc(a1-2)Gal(b1-3)GalNAc(a1-3)[Fuc(a1-2)]Gal(b1-4)Glc
# Summary of the method: (§1)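 From the Consortium for Functional Glycomics database, 3228 arrays were curated, keeping only those whose protein sequence was available. Binding is given as a within-array Z-score averaged across arrays sharing a protein sequence and across linkers. Negative Z-scores can be read as non-binding.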
# [2] = target: Fuc(a1-2)Gal(b1-3)[Fuc(a1-4)]GlcNAc(b1-3)[Gal(b1-4)GlcNAc(b1-6)]Gal(b1-4)Glc
# Summary of the method: as §1
# [3] = target: Fuc(a1-2)[Gal(a1-3)]Gal(b1-3)GlcNAc(b1-6)GalNAc
# Summary of the method: as §1
# [4] = target: Fuc(a1-2)[Gal(a1-3)]Gal(b1-4)[Fuc(a1-3)]Glc
# Summary of the method: as §1
# [5] = target: Fuc(a1-2)[Gal(a1-4)]Gal(b1-4)GlcNAc
# Summary of the method: as §1
# [6] = target: Fuc(a1-2)[GalNAc(a1-3)]Gal(b1-3)GalNAc(a1-3)[Fuc(a1-2)]Gal(b1-4)GlcNAc
# Summary of the method: as §1
# [7] = target: Fuc(a1-2)[GalNAc(a1-3)]Gal(b1-4)GlcNAc(b1-3)Gal(b1-4)GlcNAc
# Summary of the method: as §1
# [8] = target: Fuc(a1-2)[GalNAc(a1-3)]Gal(b1-4)[Fuc(a1-3)]GlcNAc(b1-3)GalNAc
# Summary of the method: as §1
# [9] = target: Fuc(a1-3)[Gal(b1-4)]GlcNAc6S
# Summary of the method: as §1
# [10] = target: Gal(a1-3)Gal(b1-3)GlcNAc
# Summary of the method: as §1
# [11] = target: Gal(a1-3)Gal(b1-4)GlcNAc(b1-3)GalNAc
# Summary of the method: as §1
# [12] = target: Gal(a1-4)Gal(b1-3)GlcNAc(b1-2)Man(a1-3)[Gal(a1-4)Gal(b1-3)GlcNAc(b1-2)Man(a1-6)]Man(b1-4)GlcNAc(b1-4)GlcNAc
# Summary of the method: as §1
# [13] = target: Gal(b1-3)GlcNAc(b1-3)Gal(b1-4)GlcNAc(b1-6)[Gal(b1-3)GlcNAc(b1-3)]Gal(b1-4)Glc
# Summary of the method: as §1
# [14] = target: Gal(b1-3)[Fuc(a1-4)]GlcNAc(b1-6)GalNAc
# Summary of the method: as §1
# [15] = target: Gal(b1-4)GlcNAc
# Summary of the method: as §1
# [16] = target: Gal(b1-4)GlcNAc(a1-6)Gal(b1-4)GlcNAc
# Summary of the method: as §1
# [17] = target: Gal(b1-4)GlcNAc(b1-2)Man(a1-3)Man(b1-4)GlcNAc(b1-4)GlcNAc
# Summary of the method: as §1
# [18] = target: Gal(b1-4)GlcNAc(b1-2)[Gal(b1-4)GlcNAc(b1-4)]Man(a1-3)[GlcNAc(b1-4)][Gal(b1-4)GlcNAc(b1-2)Man(a1-6)]Man(b1-4)GlcNAc(b1-4)GlcNAc
# Summary of the method: as §1
# [19] = target: Gal(b1-4)GlcNAc(b1-2)[Gal(b1-4)GlcNAc(b1-6)]Man(a1-6)[Gal(b1-4)GlcNAc(b1-2)Man(a1-3)]Man(b1-4)GlcNAc(b1-4)[Fuc(a1-6)]GlcNAc
# Summary of the method: as §1
# [20] = target: Gal(b1-4)GlcNAc(b1-3)Gal(b1-4)GlcNAc(b1-2)[Gal(b1-4)GlcNAc(b1-3)Gal(b1-4)GlcNAc(b1-6)]Man(a1-6)[Gal(b1-4)GlcNAc(b1-3)Gal(b1-4)GlcNAc(b1-2)Man(a1-3)]Man(b1-4)GlcNAc(b1-4)[Fuc(a1-6)]GlcNAc
# Summary of the method: as §1
# [21] = target: Gal(b1-4)GlcNAc(b1-3)Gal(b1-4)GlcNAc(b1-3)Gal(b1-4)GlcNAc(b1-3)Gal(b1-4)GlcNAc(b1-2)[Gal(b1-4)GlcNAc(b1-3)Gal(b1-4)GlcNAc(b1-3)Gal(b1-4)GlcNAc(b1-3)Gal(b1-4)GlcNAc(b1-6)]Man(a1-6)[Gal(b1-4)GlcNAc(b1-3)Gal(b1-4)GlcNAc(b1-3)Gal(b1-4)GlcNAc(b1-3)Gal(b1-4)GlcNAc(b1-2)Man(a1-3)]Man(b1-4)GlcNAc(b1-4)[Fuc(a1-6)]GlcNAc
# Summary of the method: as §1
# [22] = target: Gal(b1-4)GlcNAc(b1-3)Gal(b1-4)GlcNAc(b1-3)Gal(b1-4)GlcNAc(b1-3)Gal(b1-4)GlcNAc(b1-3)Gal(b1-4)GlcNAc(b1-2)Man(a1-3)[Gal(b1-4)GlcNAc(b1-3)Gal(b1-4)GlcNAc(b1-3)Gal(b1-4)GlcNAc(b1-3)Gal(b1-4)GlcNAc(b1-3)Gal(b1-4)GlcNAc(b1-2)Man(a1-6)]Man(b1-4)GlcNAc(b1-4)GlcNAc
# Summary of the method: as §1
# [23] = target: Gal(b1-4)GlcNAc(b1-3)Gal(b1-4)GlcNAc(b1-3)Gal(b1-4)GlcNAc(b1-3)Gal(b1-4)GlcNAc(b1-3)Gal(b1-4)GlcNAc(b1-2)[Gal(b1-4)GlcNAc(b1-3)Gal(b1-4)GlcNAc(b1-3)Gal(b1-4)GlcNAc(b1-3)Gal(b1-4)GlcNAc(b1-3)Gal(b1-4)GlcNAc(b1-6)]Man(a1-6)[Gal(b1-4)GlcNAc(b1-3)Gal(b1-4)GlcNAc(b1-3)Gal(b1-4)GlcNAc(b1-3)Gal(b1-4)GlcNAc(b1-3)Gal(b1-4)GlcNAc(b1-2)Man(a1-3)]Man(b1-4)GlcNAc(b1-4)[Fuc(a1-6)]GlcNAc
# Summary of the method: as §1
# [24] = target: Gal(b1-4)GlcNAc(b1-6)Gal(b1-4)GlcNAc
# Summary of the method: as §1
# [25] = target: Gal6S(b1-3)GlcNAc6S
# Summary of the method: as §1
# [26] = target: Gal6S(b1-4)Glc
# Summary of the method: as §1
# [27] = target: GalNAc(a1-3)GalNAc
# Summary of the method: as §1
# [28] = target: GalNAc(b1-3)Gal(a1-6)Gal(b1-4)Glc
# Summary of the method: as §1
# [29] = target: GalNAc(b1-3)GalNAc
# Summary of the method: as §1
# [30] = target: GalNAc(b1-4)GlcNAc
# Summary of the method: as §1
# [31] = target: Glc(b1-6)Glc
# Summary of the method: as §1
# [32] = target: GlcNAc(b1-3)Gal(b1-4)GlcNAc(b1-3)Gal(b1-4)GlcNAc(b1-3)Gal(b1-4)GlcNAc(b1-3)Gal(b1-4)GlcNAc(b1-2)[GlcNAc(b1-3)Gal(b1-4)GlcNAc(b1-3)Gal(b1-4)GlcNAc(b1-3)Gal(b1-4)GlcNAc(b1-3)Gal(b1-4)GlcNAc(b1-6)]Man(a1-6)[GlcNAc(b1-3)Gal(b1-4)GlcNAc(b1-3)Gal(b1-4)GlcNAc(b1-3)Gal(b1-4)GlcNAc(b1-3)Gal(b1-4)GlcNAc(b1-2)Man(a1-3)]Man(b1-4)GlcNAc(b1-4)[Fuc(a1-6)]GlcNAc
# Summary of the method: as §1
# [33] = target: GlcNAc(b1-3)Gal(b1-4)GlcNAc(b1-6)[Gal(b1-3)]GalNAc
# Summary of the method: as §1
# [34] = target: Man(a1-2)Man(a1-2)Man(a1-6)[Man(a1-3)]Man
# Summary of the method: as §1
# [35] = target: Man(a1-2)Man(a1-3)[Man(a1-2)Man(a1-6)]Man(a1-6)[Man(a1-2)Man(a1-2)Man(a1-3)]Man
# Summary of the method: as §1
# [36] = target: Man(a1-6)Man
# Summary of the method: as §1
# [37] = target: Neu5Ac(a2-3)Gal(b1-3)GalNAc6S
# Summary of the method: as §1
# [38] = target: Neu5Ac(a2-3)Gal(b1-4)GlcNAc(b1-2)[Neu5Ac(a2-3)Gal(b1-4)GlcNAc(b1-6)]Man(a1-6)[Neu5Ac(a2-3)Gal(b1-4)GlcNAc(b1-2)Man(a1-3)][GlcNAc(b1-4)]Man(b1-4)GlcNAc(b1-4)GlcNAc
# Summary of the method: as §1
# [39] = target: Neu5Ac(a2-3)Gal(b1-4)GlcNAc(b1-3)Gal
# Summary of the method: as §1
# [40] = target: Neu5Ac(a2-3)Gal(b1-4)GlcNAc(b1-3)Gal(b1-4)[Fuc(a1-3)]GlcNAc
# Summary of the method: as §1
# [41] = target: Neu5Ac(a2-3)Gal(b1-4)GlcNAc6S
# Summary of the method: as §1
# [42] = target: Neu5Ac(a2-3)Gal(b1-4)[Fuc(a1-3)]GlcNAc(b1-3)GalNAc
# Summary of the method: as §1
# [43] = target: Neu5Ac(a2-6)Gal(b1-4)GlcNAc(b1-2)Man(a1-3)[Neu5Ac(a2-6)Gal(b1-4)GlcNAc(b1-2)Man(a1-6)]Man(b1-4)GlcNAc(b1-4)GlcNAc
# Summary of the method: as §1
# [44] = target: Neu5Ac(a2-6)Gal(b1-4)GlcNAc(b1-2)Man(a1-6)Man(b1-4)GlcNAc(b1-4)GlcNAc
# Summary of the method: as §1
# [45] = target: Neu5Ac(a2-6)Gal(b1-4)GlcNAc(b1-2)[Neu5Ac(a2-6)Gal(b1-4)GlcNAc(b1-4)]Man(a1-3)[GlcNAc(b1-4)][Neu5Ac(a2-6)Gal(b1-4)GlcNAc(b1-4)Man(a1-6)]Man(b1-4)GlcNAc(b1-4)GlcNAc
# Summary of the method: as §1
# [46] = target: Neu5Ac(b2-6)Gal(b1-4)GlcNAc
# Summary of the method: as §1
# [47] = target: Neu5Gc(a2-3)Gal(b1-4)Glc
# Summary of the method: as §1
binder,measurement,setting,value
Drgal1 (Danio rerio) (protein) MAGVLIQNMSFKVGQTLTITGVPKPDSTNFAINIGHSPEDIALHMNPRFDAHGDQCTIVCNSFQSGSWCEEHRDDNFPFIQDKEFQIKITFTNEEFLVTLPDGSEIHFPNRQGSEKYKYMYFEGEVRIQGVEIK,glycan array binding signal (z-score),[1],-0.59
same,glycan array binding signal (z-score),[2],0.383
same,glycan array binding signal (z-score),[3],0.084
same,glycan array binding signal (z-score),[4],-0.54
same,glycan array binding signal (z-score),[5],0.347
same,glycan array binding signal (z-score),[6],-0.091
same,glycan array binding signal (z-score),[7],-0.493
same,glycan array binding signal (z-score),[8],2.22
same,glycan array binding signal (z-score),[9],2.04
same,glycan array binding signal (z-score),[10],-0.76
same,glycan array binding signal (z-score),[11],-0.48
same,glycan array binding signal (z-score),[12],-0.114
same,glycan array binding signal (z-score),[13],1.9
same,glycan array binding signal (z-score),[14],-0.443
same,glycan array binding signal (z-score),[15],-0.448
same,glycan array binding signal (z-score),[16],0.244
same,glycan array binding signal (z-score),[17],0.231
same,glycan array binding signal (z-score),[18],-0.015
same,glycan array binding signal (z-score),[19],0.501
same,glycan array binding signal (z-score),[20],1.92
same,glycan array binding signal (z-score),[21],2.07
same,glycan array binding signal (z-score),[22],7.35
same,glycan array binding signal (z-score),[23],2.15
same,glycan array binding signal (z-score),[24],0.065
same,glycan array binding signal (z-score),[25],-0.095
same,glycan array binding signal (z-score),[26],0.281
same,glycan array binding signal (z-score),[27],0.206
same,glycan array binding signal (z-score),[28],-0.416
same,glycan array binding signal (z-score),[29],0.158
same,glycan array binding signal (z-score),[30],3.67
same,glycan array binding signal (z-score),[31],-0.633
same,glycan array binding signal (z-score),[32],1.89
same,glycan array binding signal (z-score),[33],-0.519
same,glycan array binding signal (z-score),[34],-0.589
same,glycan array binding signal (z-score),[35],-0.28
same,glycan array binding signal (z-score),[36],1.43
same,glycan array binding signal (z-score),[37],-0.412
same,glycan array binding signal (z-score),[38],3.36
same,glycan array binding signal (z-score),[39],-0.372
same,glycan array binding signal (z-score),[40],-0.022
same,glycan array binding signal (z-score),[41],-0.362
same,glycan array binding signal (z-score),[42],5.78
same,glycan array binding signal (z-score),[43],0.521
same,glycan array binding signal (z-score),[44],0.046
same,glycan array binding signal (z-score),[45],-0.106
same,glycan array binding signal (z-score),[46],0.234
same,glycan array binding signal (z-score),[47],0.145
